According to PubChem BioAssay:

assay: PSAC antagonists in infected red cells, primary screen, cell-based, P. falciparum Indochina, OD700, 2 h (AID 1155);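 also: lysis reports solute entry through the parasite surface anion channel PSAC; channel blockers reduce lysis of infected cells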; conditions: P. falciparum Indochina infected erythrocytes, osmotic lysis OD700; higher = more signal, called active from +8 up or from −8 down

z-score, inactive:
COCCOC(=O)N1C(=O)[C@@]2(c3cc(C#Cc4ccc(OC)cc4)ccc31)[C@H](C(=O)N1CCCCCCC1)[C@H]1C(=O)O[C@H](c3ccccc3)[C@H](c3ccccc3)N1[C@@H]2c1ccc(O)cc1 -0.134, COc1cc2c(cc1OC)CN(C(=O)[C@H]1[C@@H]3C(=O)O[C@@H](c4ccccc4)[C@@H](c4ccccc4)N3[C@@H](c3ccc(OCCO)cc3)[C@]13C(=O)Nc1ccc(C#CC4(O)CCCCCC4)cc13)CC2 2.15, CCCC[C@@H]1C[C@H]1[C@@H](NC(=O)c1cccnc1)c1ccc(-c2ccccc2)cc1 0.818, CON(C)C(=O)C=C1C[C@@H](c2cccc(Cl)c2)O[C@@H](c2cccc(Cl)c2)O1 2.17, COCCCNC(=O)[C@]1(CCC(=O)OC(C)(C)C)N=C(c2ccc(OCCCO)cc2)O[C@@H]1c1ccccc1 1.61, C=CCOC(=O)[C@H]1[C@@H]2C(=O)O[C@@H](c3ccccc3)[C@@H](c3ccccc3)N2[C@@H](c2ccc(OCCOC(=O)[C@H]3C[C@H]4C(=O)N[C@@H](Cc5ccccc5)C(=O)N4[C@H]3c3ccc(O)cc3)cc2)[C@]12C(=O)Nc1ccc(I)cc12 2.09, CC(C)(C)N1CC=CC23O[C@@H]4C=CCOC(=O)[C@@H]4[C@H]2C(=O)N(CCCO)[C@@H]3C1=O (stereo partly drawn) -0.831, NCCCCCCNC(=O)[C@@H]1C[C@@H]2C(=O)N3CCC[C@H]3C(=O)N2[C@@H]1c1ccc(O)cc1 0.026
